Only some compounds are listed: those with a hit (about 4.5% of all), similar ones and a draw of the others.
hgDAF-12 ag: hgDAF-12 agonism, primary luciferase screen; HEK293 GAL4-hgDAF12 UAS-luciferase reporter, agonist luminescence; normalized to butyrate control; activation, % at 6.8 µM; 370,000 tested, 1.8% active;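 active means activation above a cutoff set at the mean of all screened compounds plus 3 SD, cut at about 10% in these data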;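 further: 0% = DMSO wells and 100% = sodium butyrate wells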
DAX1 inh-1: inhibits human nuclear receptor DAX1. P51843. HEK293 Gal4-DAX1 luciferase reporter, luminescence. inhibition, % at 6.75 µM. 340,000 tested, 0.99% active. AID 504766;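 active means inhibition above the mean over all tested compounds plus 3 SD, cut at about 4.2% in these data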;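 further: 0% = DAX1-transfected cells with DMSO and 100% = empty-vector control cells with DMSO; inhibition shows as a rise in luminescence from relieved DAX1 repression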
FXN GAA850 act: increases GAA850 frataxin promoter reporter activity; 360,000 tested, 0.56% active; HEK293 lucGAA850 FXN promoter luciferase reporter, 24 h; percent of 10 µM SAHA response; activation, % at 6 µM;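 active means activation above the average of all compounds screened plus 3 SD, cutoff fixed separately per campaign, cut at about 7.5% in these data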;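 further: 0% = DMSO wells and 100% = 10 µM SAHA wells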
hcDAF12 agonist: activators of H. contortus DAF-12 nuclear receptor | HEK293 hcDAF-12 lit1-tk-luc reporter, luminescence; 0% DMSO, 100% Δ7-dafachronic acid | activation, % at 6.8 µM | 370,000 tested, 1.4% active | AID 652067;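 active means activation above the mean of all tested compounds plus 3 SD, cut at about 5.5% in these data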;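 further: 100% = response to 3 µM Δ7-dafachronic acid high control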
DAX1 inh-2: DAX1 (NR0B1) inhibition, primary screen; inhibition, % at 6.8 µM; 370,000 tested, 1.1% active; AID 652010; HEK293T StAR-luciferase reporter, SF-1/DAX-1 repression relief;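 active means inhibition above the mean over all tested compounds plus 3 SD, cut at about 3.6% in these data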;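 further: 0% = DAX-1 cells with DMSO and 100% = cells lacking DAX-1 with DMSO; higher inhibition means more luminescence from relief of DAX-1 repression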
ssDAF-12 act: activates DAF-12 receptor from parasite S. stercoralis; HEK293 ssDAF-12/GRIP1 lit1-tk-luc reporter, luminescence; % of 3 µM dafachronic acid response; activation, % at 6.8 µM; 370,000 tested, 1% active; AID 652126;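 active means activation above the mean over all tested compounds plus 3 SD, cut at about 0.9% in these data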;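 further: 0% = DMSO-only wells and 100% = 3 µM delta7-dafachronic acid wells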
LXR ag: LXR-beta agonism as hcDAF-12 counter-screen | AID 743027 | activation, % at 6.8 µM | shares compounds with hcDAF12 agonist | 3,400 tested, under 10 active | HEK293 Gal4-LXR tk-luc reporter, luminescence, 24 h; normalized: DMSO 0%, positive control 100%;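 active means mean percent activation of the reporter above a cutoff set as the average over tested compounds plus their standard deviation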
Target sequence (P55055 whole entry, looked up, the tested form may be a part): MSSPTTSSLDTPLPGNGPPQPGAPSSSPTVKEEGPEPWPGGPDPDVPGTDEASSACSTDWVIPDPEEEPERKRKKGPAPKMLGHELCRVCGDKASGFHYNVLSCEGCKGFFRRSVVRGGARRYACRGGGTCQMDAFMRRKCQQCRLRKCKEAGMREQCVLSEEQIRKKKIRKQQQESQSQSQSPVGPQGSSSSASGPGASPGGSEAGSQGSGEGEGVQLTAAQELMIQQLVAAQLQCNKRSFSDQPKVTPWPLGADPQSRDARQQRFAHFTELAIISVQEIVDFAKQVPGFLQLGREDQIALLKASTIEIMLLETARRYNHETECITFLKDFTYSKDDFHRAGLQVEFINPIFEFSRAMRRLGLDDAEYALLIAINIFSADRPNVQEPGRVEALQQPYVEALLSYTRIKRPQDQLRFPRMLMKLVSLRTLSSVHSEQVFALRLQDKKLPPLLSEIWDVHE
hcDAF12 conf: confirmation of H. contortus DAF-12 agonists | activation, % at 6.8 µM | HEK293 hcDAF-12 lit1-tk-luc reporter, luminescence; % of Δ7-dafachronic acid response | 3,400 tested, 61% active | shares compounds with hcDAF12 agonist | AID 743032;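 active means mean activation across triplicate tests above the threshold derived from the earlier primary screen, cut at about 5.5% in these data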;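 further: 0% = DMSO only wells and 100% = 3 µM Δ7-dafachronic acid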
Active calls of the source: *; nt = no result shown.

SMILES | hgDAF-12 ag | DAX1 inh-1 | FXN GAA850 act | hcDAF12 agonist | DAX1 inh-2 | ssDAF-12 act | LXR ag | hcDAF12 conf
Brc1ccccc1OCCN1CCCC1 | -1 | 4 | 1 | 1 | 0 | -1 | nt | nt
O=C(c1ccccc1)C1(c2ccccc2)OC1c1ccccc1 (stereo not given) | 2 | 0 | 1 | 0 | 0 | -1 | nt | nt
Cc1cc(C)n2cc(-c3ccc(Cl)cc3)c(C(=O)O)c2n1 | 8 | 1 | 5 | 10* | 3 | 1.4* | 1 | 9.3*
Cn1cc(CNCc2ccc(-n3cccn3)cc2)c(-c2ccccc2F)n1 | -6 | 1 | 4 | -2 | -1 | -1 | nt | nt
NC(=O)Cn1nc(-c2ccccc2)nc1-c1ccccc1 | 2 | 4 | 1 | 1 | 0 | -1 | nt | nt
CCn1cc([N+](=O)[O-])c(C(=O)Nc2ccc3c(c2)OCCO3)n1 | 5 | 0 | -1 | 0 | 1 | -1 | nt | nt
CN(C)c1ccc(C2Nc3cccc4cccc(c34)N2)cc1 | 4 | -1 | 0 | 8.4* | 1 | 1.6* | 0 | 8.3*
Cc1cc(C)cc(NC(=S)N2CCC(NC(=O)c3ccccc3C)CC2)c1 | -1 | -2 | 1 | -2 | -1 | -1 | nt | nt
COc1ccc2c(c1OC)C(=O)N1C(C(=O)O)Cc3c([nH]c4ccccc34)C21 (stereo not given) | 3 | 2 | 2 | 8.8* | 1 | 1 | 0 | 3
O=C1CC(N2CCCN(Cc3ccccc3)CC2)=NC(=O)N1c1ccc(Br)cc1 | 0 | nt | nt | -1 | 0 | -2 | nt | nt
Nc1c(C(=O)c2ccccc2)oc2ccc(Br)cc12 | 13* | 5.7* | 4 | 9.9* | 4.3* | 1.3* | 1 | 8.3*
CCCCn1c(/C=C/c2ccco2)nc2ccccc21 | -1 | 1 | 0 | 0 | 0 | -1 | nt | nt
C/C(=N\NC(=O)C1CC1)c1ccc(C)cc1C | -2 | -2 | 1 | 1 | 0 | -1 | nt | nt
O=S(=O)(c1ccc(F)cc1)N1CCN(CCc2ccccc2)CC1 | -3 | 0 | 0 | 6.8* | 0 | -1 | 0 | -1
Cc1ccc(C(=O)Nc2nc3ccccc3n2CCN2CCCC2)cc1 | 14* | 1 | 5 | 9.1* | 4.3* | 2.7* | 1 | 8.5*
Cc1ccc(-c2nc(NCCCN(C)C)c3ccccc3n2)cc1 | 11* | 4 | 5 | 8.3* | 3 | 0 | 0 | 11*
CCc1ccc(OCc2nc(-c3ccccn3)no2)c(Br)c1 | 8 | -1 | -1 | 7.7* | 7.1* | 1.0* | 1 | 6.4*
Cc1ccc2c(c1)C1CS(=O)(=O)N(Cc3ccccc3)CN1C2 (stereo not given) | 4 | nt | nt | -2 | 1 | -1 | nt | nt
Cc1ccc2nc(-c3ccccc3)c(Cc3cccc(Cl)c3)n2c1 | 7 | nt | nt | 1 | 1 | 0 | nt | nt
CSc1cccc(NC(=O)c2cccc3cccnc23)c1 | 11* | 2 | 5 | 12* | 1 | 2.3* | 1 | 8.5*
Nc1nn(-c2ccccc2)c(N)c1N=Nc1ccccc1F | 18* | -2 | 1 | 10* | 3 | 2.1* | 2 | 8.8*
Cc1cc(C)c2c(CN3CCN(c4ccccc4F)CC3)cc(=O)oc2c1 | -1 | nt | nt | 0 | 0 | -1 | nt | nt
CN1C[C@]2(C=C3CCCCC3n3c(=O)n(-c4ccccc4)c(=O)n32)N(C(=O)OCc2ccccc2)C1=NC(=O)c1ccccc1 (stereo not given in full) | -1 | nt | nt | -2 | -2 | -1 | nt | nt
O=C(O)c1ccc2c(=O)n3c(nc2c1)/C(=C/c1ccc(C(F)(F)F)cc1)CC3 | 1 | -1 | 1 | 7.0* | 0 | -1 | 0 | 1
CCN(CC)c1ccc(C(=O)NNC(=O)CCl)cc1 | -1 | 0 | 5 | 1 | -2 | -1 | nt | nt
SMILES | hgDAF-12 ag | DAX1 inh-1 | FXN GAA850 act | hcDAF12 agonist | DAX1 inh-2 | ssDAF-12 act | LXR ag | hcDAF12 conf
Oc1ccc(Br)cc1-c1cc(-c2ccccc2)n[nH]1 | 5 | -1 | 3 | 8.1* | 0 | 1.6* | 0 | 5
CC(C)N=C1NN=C(c2cccs2)CS1 | 12* | 2 | 4 | 8.6* | 3 | 1.4* | 1 | 11*
COc1sc(SC)cc1/C=N/NC(=O)c1ccncc1 | -1 | -1 | 1 | 0 | 0 | 0 | nt | nt
CC(C)C(=O)N1CCCCCCN1C(=O)C(C)C | -1 | 4.4* | 1 | 7.8* | -1 | 0 | 0 | -1
O=C(c1ccc(Br)cc1)N1CCC(C(=O)N2CCN(c3ccccc3)CC2)CC1 | 1 | 0 | 0 | -2 | 0 | -1 | nt | nt
COc1cccc(/C=N/Nc2nnc3c(n2)[nH]c2ccccc23)c1OC | 1 | 1 | 2 | 7.1* | 0 | -1 | 0 | 4
Cn1c(C(=O)Nc2ccc(Cl)cc2)cc2cc(Cl)ccc21 | 4 | 0 | -1 | 8.3* | 0 | 0 | 0 | 7.9*
COCCCN1C(=O)C(CC(=O)NCc2cccc3ccccc23)CC(C(=O)N(C(C)C)C(C)C)=C1C (stereo not given) | -2 | nt | nt | -2 | -1 | -1 | nt | nt
Cc1ccsc1/C=N/NC(=O)c1ccc2c(c1)OCCO2 | 13* | -1 | 1 | 8.1* | 2 | 1 | 2 | 12*
Cc1ccccc1CC1(C)C(=O)Nc2ccc(S(=O)(=O)NC3CCCCC3)cc21 (stereo not given) | -1 | nt | 2 | -2 | -2 | -1 | nt | nt
COCc1cc(C)nc(SCC(=O)Nc2nc(C)cs2)c1C#N | 10 | -2 | 3 | 9.7* | 2 | 0 | 1 | 6.3*
Cc1nn(C)c(C(=O)N/N=C/c2ccc(Br)cc2)c1Cl | 4 | 0 | 0 | -2 | 0 | -1 | nt | nt
Cc1ccc(Cc2c(-c3ccco3)nc3c(C)cc(Br)cn23)cc1 | -4 | nt | nt | -1 | -3 | 0 | nt | nt
COC(=O)[C@]12C[C@H](CC(=O)N3CCCCC3)C(=O)N(Cc3cccc4ccccc34)C1=C[C@H](COCc1ccccc1)O[C@@H]2C | -2 | nt | nt | -3 | 0 | 0 | nt | nt
O=C(Nc1cccc(Br)c1)OC1CC2CC1[C@H]1CCCCN1C2 (stereo not given in full) | -1 | nt | nt | 0 | -1 | 0 | nt | nt
Cc1c(-c2ccccn2)c(=O)[nH]n1-c1ccc(F)cc1 | 26* | 2 | 2 | 15* | 4.2* | 1.8* | 2 | 15*
CCOc1ccc(N(CC(=O)Nc2c(C)n(C)n(-c3ccccc3)c2=O)S(=O)(=O)c2ccc(C)c(C)c2)cc1 | -1 | nt | nt | -3 | -1 | -1 | nt | nt

Screening results (PubChem)
